From PubChem BioAssay
For part of these data: Entries with a potency or affinity are not part of this list. The source made the active and inactive calls. Unless noted, how the calls were made is not given here.

How the values were obtained:
[1] = antimalarial activity against Dd2 strain (AID 2302;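 active means growth inhibition above 50% at the single 2 µM test dose, taken to imply half-maximal potency below 2 µM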;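 further: 0% = DMSO untreated growth and 100% = chloroquine plus artemisinin killed control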); conditions: P. falciparum Dd2 in RBCs, LDH growth readout, 72 h; at 2 µM; active compounds read high
[2] = HepG2 cytotoxicity, primary screen, cytotoxicity control for P. falciparum antimalarial project, cell-based, ATP luminescence (AID 2303;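 active means inhibition above 50%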;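 further: 0% = DMSO wells and 100% = digitonin-killed cells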); conditions: HepG2 viability, 24-48 h, at 10 µM, active compounds read high
[3] = molecular target: L-lactate dehydrogenase (Plasmodium falciparum (isolate CDC / Honduras)) (UniProt Q27743); experiment: PfLDH activity inhibition – cell lysate, 3D7 strain, counter-screen for P. falciparum growth inhibition project (AID 2304);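 further: 0% = vehicle and 100% = reference inhibitor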; conditions: P. falciparum 3D7 crude extract, LDH APAD/NBT absorbance; at 2 µM; active compounds read high
Sequence of L-lactate dehydrogenase (Plasmodium falciparum (isolate CDC / Honduras)) (Q27743 whole entry, looked up): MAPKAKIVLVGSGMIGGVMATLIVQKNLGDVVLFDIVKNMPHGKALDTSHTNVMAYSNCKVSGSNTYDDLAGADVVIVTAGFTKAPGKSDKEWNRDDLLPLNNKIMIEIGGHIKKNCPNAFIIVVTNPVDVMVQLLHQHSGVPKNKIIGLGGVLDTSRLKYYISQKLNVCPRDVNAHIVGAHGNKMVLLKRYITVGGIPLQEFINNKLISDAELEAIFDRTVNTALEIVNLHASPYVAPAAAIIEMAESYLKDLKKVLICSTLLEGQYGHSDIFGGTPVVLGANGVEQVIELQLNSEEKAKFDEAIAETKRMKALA

[4] = inhibition of 3D7 malaria parasite growth – strain 3D7 (AID 2306);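 further: 0% = DMSO wells and 100% = chloroquine plus artemisinin control wells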; conditions: P. falciparum 3D7 erythrocytic growth, LDH absorbance, 72 h; at 2 µM; active compounds read high
[5] = molecular target: Plasmodium falciparum protein kinase 6 (PK6, PF3D7_1337100) (UniProt Q8IDW1); experiment: PfPK6 kinase inhibitors, biochemical, TCAMS library (AID 1159586); conditions: recombinant PfPK6, Kinase-Glo ATP depletion luminescence
Sequence of Plasmodium falciparum protein kinase 6 (PK6, PF3D7_1337100) (Q8IDW1 1-305): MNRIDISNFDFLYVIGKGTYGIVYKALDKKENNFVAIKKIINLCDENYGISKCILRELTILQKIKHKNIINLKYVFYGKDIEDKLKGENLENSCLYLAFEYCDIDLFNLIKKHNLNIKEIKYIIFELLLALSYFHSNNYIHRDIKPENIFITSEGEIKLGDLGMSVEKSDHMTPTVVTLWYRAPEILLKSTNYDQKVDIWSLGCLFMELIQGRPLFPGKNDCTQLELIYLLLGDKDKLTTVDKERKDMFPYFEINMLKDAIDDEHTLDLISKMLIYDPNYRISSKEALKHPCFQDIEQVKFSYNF

[6] = molecular target: Protein kinase 7 (PK7), Plasmodium falciparum 3D7 (PF3D7_0213400) (UniProt Q7YTF7); experiment: inhibition of Plasmodium PK7 catalytic activity – biochemical, TCAMS antimalarial set, Kinase-Glo luminescence (AID 1159587); conditions: recombinant PfPK7, Kinase-Glo ATP depletion luminescence
Sequence of Protein kinase 7 (PK7), Plasmodium falciparum 3D7 (PF3D7_0213400) (Q7YTF7 1-343): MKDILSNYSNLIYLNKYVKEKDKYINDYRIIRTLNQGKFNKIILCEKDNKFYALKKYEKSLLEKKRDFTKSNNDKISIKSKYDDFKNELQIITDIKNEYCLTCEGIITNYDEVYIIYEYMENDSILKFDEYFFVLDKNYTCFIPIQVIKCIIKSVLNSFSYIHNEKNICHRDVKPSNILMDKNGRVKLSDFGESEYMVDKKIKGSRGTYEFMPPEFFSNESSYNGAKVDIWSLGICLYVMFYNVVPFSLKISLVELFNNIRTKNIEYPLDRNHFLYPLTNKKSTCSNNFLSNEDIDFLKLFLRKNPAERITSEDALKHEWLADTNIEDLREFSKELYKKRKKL

[7] = molecular target: Calcium-dependent protein kinase 4 (Plasmodium falciparum (isolate 3D7)) (UniProt Q8IBS5); experiment: PfCDPK4 kinase inhibitors, biochemical, TCAMS library (AID 1159588; cut-off not given, nearly all actives have IC50 up to about 0.91 µM); conditions: recombinant PfCDPK4, Kinase-Glo ATP depletion luminescence
Sequence of Calcium-dependent protein kinase 4 (Plasmodium falciparum (isolate 3D7)) (Q8IBS5 whole entry, looked up): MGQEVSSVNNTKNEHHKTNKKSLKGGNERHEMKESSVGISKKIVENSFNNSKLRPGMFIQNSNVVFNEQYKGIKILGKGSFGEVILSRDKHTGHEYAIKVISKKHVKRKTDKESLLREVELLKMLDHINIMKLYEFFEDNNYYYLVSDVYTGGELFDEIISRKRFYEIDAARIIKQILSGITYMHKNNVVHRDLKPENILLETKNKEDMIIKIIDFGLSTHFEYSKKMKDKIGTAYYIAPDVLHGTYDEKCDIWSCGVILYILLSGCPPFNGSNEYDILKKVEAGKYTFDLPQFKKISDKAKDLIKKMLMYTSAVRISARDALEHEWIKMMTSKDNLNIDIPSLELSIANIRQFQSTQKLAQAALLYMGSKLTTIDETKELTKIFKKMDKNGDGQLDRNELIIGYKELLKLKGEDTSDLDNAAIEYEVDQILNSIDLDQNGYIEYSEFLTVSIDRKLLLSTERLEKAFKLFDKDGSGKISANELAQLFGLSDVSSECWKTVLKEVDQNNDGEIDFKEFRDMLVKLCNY

CN1CCN(CCCNCc2cccc(Nc3nccc(Nc4ccc(Oc5ccccc5)cc4)n3)c2)CC1
active: growth inhibition [1] 80% | inhibition [2] 97% | growth inhibition [4] 100%
inactive: inhibition [3] -2% | outcome [5] | outcome [6] | outcome [7]

c1cncc(Oc2ccc(Nc3ccnc4cc(-c5cccc(CNCCN6CCOCC6)c5)ccc34)cc2)c1
inactive: inhibition [2] 14% | inhibition [3] 4% | outcome [5] | outcome [6] | outcome [7]
active: growth inhibition [1] 99% | growth inhibition [4] 101%

CN(C)CCN(C)Cc1nc(-c2ccc3c(Nc4ccc(Oc5ccccc5)cc4)ccnc3c2)cs1
active: growth inhibition [1] 100% | growth inhibition [4] 100%
inactive: inhibition [2] 27% | inhibition [3] -3% | outcome [5] | outcome [6] | outcome [7]

CN1CCN(Cc2cccc(-c3ccc4c(Nc5cc(O)c(Cl)cc5F)ccnc4c3)c2)CC1
active: growth inhibition [1] 100% | growth inhibition [4] 102%
inactive: inhibition [2] -1% | inhibition [3] 4% | outcome [5] | outcome [6] | outcome [7]

CC(C)(CNC(=O)C1CCN(Cc2ccoc2)CC1)c1nc(-c2ccc(Cl)c(O)c2)c(-c2ccncc2)[nH]1
active: growth inhibition [1] 66% | growth inhibition [4] 93%
inactive: inhibition [2] -12% | inhibition [3] -2% | outcome [5] | outcome [6] | outcome [7]

CN(C)CCNCc1nc(-c2ccc3c(Nc4ccc(Oc5ccccc5)cc4)ccnc3c2)cs1
active: growth inhibition [1] 100% | growth inhibition [4] 101%
inactive: inhibition [2] 8% | inhibition [3] 6% | outcome [5] | outcome [6] | outcome [7]

CC(C)(CNCc1ccccc1)c1nc(-c2ccc(Cl)c(O)c2)c(-c2ccncc2)[nH]1
active: growth inhibition [1] 99% | inhibition [2] 77% | growth inhibition [4] 101%
inactive: inhibition [3] -2% | outcome [5] | outcome [6] | outcome [7]

O=C(NCCN1CCCCC1)c1ccc(Nc2nccc(Nc3ccc(Oc4ccccc4)cc3)n2)cc1
active: growth inhibition [1] 91% | inhibition [2] 58% | growth inhibition [4] 101%
inactive: inhibition [3] -2% | outcome [5] | outcome [6] | outcome [7]

COCCNCc1cccc(-c2ccc3c(Nc4cc(O)c(Cl)cc4F)ccnc3c2)c1
inactive: inhibition [2] -3% | inhibition [3] 7% | outcome [5] | outcome [6] | outcome [7]
active: growth inhibition [1] 79% | growth inhibition [4] 101%

Fc1cc(Cl)ccc1Nc1ccnc2cc(-c3ccc(CNCCN4CCOCC4)o3)ccc12
inactive: inhibition [2] 13% | inhibition [3] -2% | outcome [5] | outcome [6] | outcome [7]
active: growth inhibition [1] 100% | growth inhibition [4] 101%

CCn1c(-c2nonc2N)nc2c(-c3cccc(NC(=O)Nc4ccc(Cl)cc4)c3)ncc(OCCCN)c21
inactive: inhibition [2] 26% | inhibition [3] -1% | outcome [5] | outcome [6] | outcome [7]
active: growth inhibition [1] 72% | growth inhibition [4] 96%

CCn1c(-c2nonc2N)nc2c(-c3ccc(CO)o3)ncc(OCCCN)c21
active: growth inhibition [1] 97% | growth inhibition [4] 93%
inactive: inhibition [2] -12% | inhibition [3] -3% | outcome [5] | outcome [6] | outcome [7]

COc1ccc2nc(-c3cc(-c4ccc(NC(C)=O)cc4)cnc3N)[nH]c2c1
inactive: inhibition [3] -1% | outcome [5] | outcome [6] | outcome [7]
active: growth inhibition [1] 73% | inhibition [2] 55% | growth inhibition [4] 93%

COc1ccc(-c2cnc3[nH]cc(-c4ccncc4)c3c2)cc1OC
inactive: inhibition [3] -2% | outcome [5] | outcome [6] | outcome [7]
active: growth inhibition [1] 97% | inhibition [2] 52% | growth inhibition [4] 98%

CN(C)CCNCc1ccc(-c2ccc3c(Nc4ccc(Cl)cc4F)ccnc3c2)o1
inactive: inhibition [2] 14% | inhibition [3] -4% | outcome [5] | outcome [6] | outcome [7]
active: growth inhibition [1] 100% | growth inhibition [4] 99%

CC(=O)Nc1cccc(Nc2nccc(Nc3ccc(Oc4ccccc4)cc3)n2)c1
inactive: inhibition [2] 15% | inhibition [3] -6% | outcome [5] | outcome [6] | outcome [7]
active: growth inhibition [1] 99% | growth inhibition [4] 101%

CC(C)(CNC(=O)C1CCN(CCOc2ccc(F)c(F)c2)CC1)c1nc(-c2ccc(Cl)c(O)c2)c(-c2ccncc2)[nH]1
active: growth inhibition [4] 101%
inactive: growth inhibition [1] 19% | inhibition [2] 41% | inhibition [3] -1% | outcome [5] | outcome [6] | outcome [7]

N#Cc1ccc(-c2cnc3ccc(NCCc4cccnc4)nn23)cc1
active: growth inhibition [1] 81% | growth inhibition [4] 99%
inactive: inhibition [2] 27% | inhibition [3] 6% | outcome [5] | outcome [6] | outcome [7]

CCCN1CCN(CCNC(=O)c2cccc(Nc3nccc(Nc4ccc(Oc5ccccc5)cc4)n3)c2)CC1
active: growth inhibition [1] 96% | inhibition [2] 56% | growth inhibition [4] 99%
inactive: inhibition [3] -7% | outcome [5] | outcome [6] | outcome [7]

COc1cc2nccc(Nc3ccc(Oc4ccccc4)cc3)c2cc1OC
active: growth inhibition [1] 99% | growth inhibition [4] 102%
inactive: inhibition [2] 13% | inhibition [3] -1% | outcome [5] | outcome [6] | outcome [7]

Oc1cccc(-c2cnc3ccc(NCc4ccc(F)cc4)nn23)c1
active: growth inhibition [1] 66% | growth inhibition [4] 91%
inactive: inhibition [2] -5% | inhibition [3] 2% | outcome [5] | outcome [6] | outcome [7]

CC(C)(CNCc1ccc(Cl)c(Cl)c1)c1nc(-c2ccc(Cl)c(O)c2)c(-c2ccncc2)[nH]1
inactive: inhibition [2] 43% | inhibition [3] -3% | outcome [5] | outcome [6] | outcome [7]
active: growth inhibition [1] 97% | growth inhibition [4] 101%

CC(C)(CNCCOc1ccc(Cl)cc1)c1nc(-c2ccc(Cl)c(O)c2)c(-c2ccnc(N)n2)[nH]1
inactive: growth inhibition [1] 19% | inhibition [2] 45% | inhibition [3] -6% | outcome [5] | outcome [6] | outcome [7]
active: growth inhibition [4] 97%

Cn1c(Nc2cc(C(C)(C)C)on2)nc2cc(Nc3ccnc(Nc4cccc(CS(C)(=O)=O)c4)n3)ccc21
inactive: inhibition [3] -4% | outcome [5] | outcome [6] | outcome [7]
active: growth inhibition [1] 94% | inhibition [2] 63% | growth inhibition [4] 99%

c1ccc(Oc2ccc(Nc3ccnc(Nc4ccc5cn[nH]c5c4)n3)cc2)cc1
active: growth inhibition [4] 94%
inactive: growth inhibition [1] 33% | inhibition [2] 6% | inhibition [3] -7% | outcome [5] | outcome [6] | outcome [7]

O=C(NCCN1CCC(c2ccncc2)CC1)c1cccc(Nc2nccc(Nc3ccc(Oc4ccccc4)cc3)n2)c1
inactive: inhibition [3] -3% | outcome [5] | outcome [6] | outcome [7]
active: growth inhibition [1] 91% | inhibition [2] 60% | growth inhibition [4] 101%

CC(C)(CNC(=O)C1CCN(CCOc2ccc(Cl)cc2)CC1)c1nc(-c2ccc(Cl)c(O)c2)c(-c2ccncc2)[nH]1
inactive: growth inhibition [1] 5% | inhibition [2] 40% | inhibition [3] 7% | outcome [5] | outcome [6] | outcome [7]
active: growth inhibition [4] 102%

O=C(NCCN1CCCC1)c1cccc(Nc2nccc(Nc3ccc(Oc4ccccc4)cc3)n2)c1
inactive: growth inhibition [1] 18% | inhibition [2] 33% | inhibition [3] -3% | outcome [5] | outcome [6] | outcome [7]
active: growth inhibition [4] 100%

CC(C)(CNC(=O)[C@@H]1CCCCN1)c1nc(-c2ccc(Cl)c(O)c2)c(-c2ccncc2)[nH]1
active: growth inhibition [1] 96% | growth inhibition [4] 97%
inactive: inhibition [2] -8% | inhibition [3] -10% | outcome [5] | outcome [6] | outcome [7]

CC(C)(CNCc1ccc(F)c(F)c1)c1nc(-c2ccc(Cl)c(O)c2)c(-c2ccnc(N)n2)[nH]1
inactive: inhibition [2] 41% | inhibition [3] -4% | outcome [5] | outcome [6] | outcome [7]
active: growth inhibition [1] 79% | growth inhibition [4] 99%
